Experimental data reported in PubChem BioAssay (NCI).
Compounds without any hit were thinned out: in the full panel of roughly 83,000, 20% have a hit.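 Single-dose data. Exposure time 48 hours. Values below 10 considered active.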 Active and inactive are the calls of the source.

system: BT-549 breast; test: NCI-60 one-dose screen, 48 h (100 = growth as untreated, 0 = no growth, -100 = all killed); conditions: 10 µM unless noted

SMILES	growth
CCOC(=O)c1c(NC(=O)c2ccc(C(C)C)cc2)sc2c(CN(C)C)c(O)ccc12	89.7% (inactive)
CCOC(=O)c1cnc2ccccc2c1Cl	112% (inactive)
CCN(CC)c1nc(SCc2ccccc2Cl)ncc1C	134% (inactive)
O=C1Nc2ccc(I)cc2C1=O	80.1% (inactive)
O=S(=O)(NCCNc1nccc(-c2c(-c3cccc(F)c3)nc3occn23)n1)c1ccc(Br)cc1	103% (inactive)
CC(C)c1ccc(COCc2cc(CN3CCCC3)c(O)c3ncccc23)cc1	13.1% (inactive)
COc1ccc2cc(C(=O)c3coc4ccc(O)cc34)ccc2c1	94.2% (inactive)
O=C(CI)NC1Oc2ccccc2-c2oc(=O)c(-c3ccccc3)cc21 (configuration not stated)	-55.7% (active)
Cc1ccc(-n2c(=S)[nH]c3sc4c(c3c2=O)CCC(=O)C4)cc1	59.9% (inactive)
COc1cccc(/C=C/C(=O)c2cc3c(N)c(C(=O)Nc4ccccc4)sc3nc2C)c1	30.3% (inactive)
O=C1C(Cl)=C(Oc2ccccc2)C(=O)c2ccccc21	70.8% (inactive)
CC(C)OC(=O)c1ccc2[nH]c(O)c(C(=Nc3ccc(N(C)C(=O)CN4CCN(C)CC4)cc3)c3ccccc3)c2c1	-78.8% (active)
N#CC1C=CN(CC(N)=O)c2ccc3cccnc3c21 (configuration not stated)	102% (inactive)
S=C(Nc1ccc(-c2nc(N3CCOCC3)c3cccn3n2)cc1)Nc1cccnc1	32.8% (inactive)
COC(=O)[C@H]1CCCN1C[C@@H](O)CN1C(=O)/C(=C\c2cc(OC)c(OC)c(OC)c2)c2ccccc21	111% (inactive)
CS(=O)(=O)Nc1cc(-c2ccc3ncnc(Nc4c(Cl)ccc5c4OCO5)c3c2)cnc1Cl	-26% (active)
COc1ccc(C(=S)N2CCN(c3ccccc3Cl)CC2)cc1OC	90.6% (inactive)
CC(C)N1CN2C(=S)NC3C2N(C1)C(=S)N3C (configuration not stated)	124% (inactive)
O=C(c1ccc(-c2nc(CSc3nc4ccccc4s3)no2)cc1)N1CCSCC1	67.7% (inactive)

SMILES	growth
O=Nc1c(-c2c(O)[nH]c3ncccc23)[nH]c2ccccc12	45.2% (inactive)
O=C1/C(=C/c2ccccc2Br)COc2ccc(O)c(O)c21	14.7% (inactive)
CCOC(=O)C(=Cc1cccc(Br)c1)C(=O)OCC	28% (inactive)
COC(C(=O)[C@@H](O)[C@@H](C)O)[C@@H]1Cc2cc3cc(O[C@H]4C[C@@H](O[C@H]5C[C@@H](O)[C@H](O)C(C)O5)[C@H](O)C(C)O4)cc(O)c3c(O)c2C(=O)[C@H]1O[C@H]1C[C@@H](O[C@H]2C[C@@H](O[C@H]3C[C@@H](OC)[C@H](O)C(C)O3)[C@@H](O)C(C)O2)[C@H](O)C(C)O1 (some centres not stated)	38.2% (inactive)
Cc1ccc(-c2cc(-c3ccc(Cl)cc3)nc(NC(=O)c3cccnc3)n2)cc1	117% (inactive)
Fc1cccc(CNc2c3ccccc3nc3ccccc23)c1F	90.6% (inactive)
CN(C)CC(=O)Nc1ccc2ncnc(Nc3ccc(Oc4cccc(C(F)(F)F)c4)c(Cl)c3)c2c1	77.5% (inactive)
Cc1cc(N)c2cc(NC(=O)/C=C\c3ccccc3Cl)ccc2n1	-72.8% (active)
N#CC1=C(N)Oc2c(sc3c(F)cccc23)C1c1ccc(F)cc1 (configuration not stated)	30.9% (inactive)
C/C(=C(/c1ccc(Cl)cc1)c1ccc(OCCN2CCCC2)cc1)c1ccc(Cl)cc1	96.5% (inactive)
COC(=O)c1ccc2c(c1)C(=O)c1c-2n(CCCN)c(=O)c2cc([N+](=O)[O-])ccc12	-100% (active)
CS(=O)(=O)C1=CN(CCO)C(=O)N2CCCN=C12	102% (inactive)
O=C1Nc2ccccc2[C@]12CC(c1ccccc1)=NN2	59.3% (inactive)
O=C(Cn1c(=O)sc2nc3ccccc3nc21)Nc1ncc(Cc2cccc(Cl)c2Cl)s1	100% (inactive)
O=C(N/N=C/c1ccc(F)cc1)c1ccc(C(F)(F)F)nc1Nc1cccc(C(F)(F)F)c1	1.7% (active)
COC(=O)[C@]1(C)CCC[C@]2(C)[C@H]3C[C@H]4C(C(C)C)=C[C@]3(CC[C@H]21)[C@H]1[C@@H]4[C@@H](OCCC#N)CC[C@@H]1OCCC#N	19.8% (inactive)
CN(C)c1ccc(Nc2cc(-c3cccc(OC(F)(F)F)c3)nc3ccc(N4CCCC4)cc23)cc1	-49.6% (active)
CCn1c(=S)sc2c(Nc3ccc(F)cc3)nc(-c3cccnc3)nc21	54.2% (inactive)

system: MDA-MB-435 melanoma; test: as above; conditions: 10 µM unless noted

SMILES	growth
CCOC(=O)c1c(NC(=O)c2ccc(C(C)C)cc2)sc2c(CN(C)C)c(O)ccc12	21.3% (inactive)
CCOC(=O)c1cnc2ccccc2c1Cl	98.9% (inactive)
CCN(CC)c1nc(SCc2ccccc2Cl)ncc1C	108% (inactive)
O=C1Nc2ccc(I)cc2C1=O	103% (inactive)
O=S(=O)(NCCNc1nccc(-c2c(-c3cccc(F)c3)nc3occn23)n1)c1ccc(Br)cc1	68.5% (inactive)
CC(C)c1ccc(COCc2cc(CN3CCCC3)c(O)c3ncccc23)cc1	20.2% (inactive)
COc1ccc2cc(C(=O)c3coc4ccc(O)cc34)ccc2c1	104% (inactive)
O=C(CI)NC1Oc2ccccc2-c2oc(=O)c(-c3ccccc3)cc21 (configuration not stated)	17.9% (inactive)
Cc1ccc(-n2c(=S)[nH]c3sc4c(c3c2=O)CCC(=O)C4)cc1	-33.3% (active)
C=CCn1c(SCC(=O)Nc2ccc(C(=O)/C=C/c3cc4cc(OC)ccc4nc3Cl)cc2)nnc1-c1ccc(Br)cc1	91.1% (inactive)
COc1cccc(/C=C/C(=O)c2cc3c(N)c(C(=O)Nc4ccccc4)sc3nc2C)c1	-6.91% (active)
O=C1C(Cl)=C(Oc2ccccc2)C(=O)c2ccccc21	108% (inactive)
CC(C)OC(=O)c1ccc2[nH]c(O)c(C(=Nc3ccc(N(C)C(=O)CN4CCN(C)CC4)cc3)c3ccccc3)c2c1	-92.6% (active)
N#CC1C=CN(CC(N)=O)c2ccc3cccnc3c21 (configuration not stated)	102% (inactive)
S=C(Nc1ccc(-c2nc(N3CCOCC3)c3cccn3n2)cc1)Nc1cccnc1	31.8% (inactive)
Cc1cc2c(O)c(-c3cccc(Cl)c3)c3sc(=O)oc3c2cc1C	28.9% (inactive)
COC(=O)[C@H]1CCCN1C[C@@H](O)CN1C(=O)/C(=C\c2cc(OC)c(OC)c(OC)c2)c2ccccc21	96.5% (inactive)
CS(=O)(=O)Nc1cc(-c2ccc3ncnc(Nc4c(Cl)ccc5c4OCO5)c3c2)cnc1Cl	-24.9% (active)
COc1ccc(C(=S)N2CCN(c3ccccc3Cl)CC2)cc1OC	91.7% (inactive)
CC(C)N1CN2C(=S)NC3C2N(C1)C(=S)N3C (configuration not stated)	104% (inactive)

SMILES	growth
O=C(c1ccc(-c2nc(CSc3nc4ccccc4s3)no2)cc1)N1CCSCC1	70.6% (inactive)
O=Nc1c(-c2c(O)[nH]c3ncccc23)[nH]c2ccccc12	72.6% (inactive)
O=C(CSc1nnc2n1S(=O)(=O)c1ccccc1N2c1ccccc1)Nc1nc2ccc(F)cc2s1	101% (inactive)
O=C1/C(=C/c2ccccc2Br)COc2ccc(O)c(O)c21	2.78% (active)
CCOC(=O)C(=Cc1cccc(Br)c1)C(=O)OCC	23.7% (inactive)
COC(C(=O)[C@@H](O)[C@@H](C)O)[C@@H]1Cc2cc3cc(O[C@H]4C[C@@H](O[C@H]5C[C@@H](O)[C@H](O)C(C)O5)[C@H](O)C(C)O4)cc(O)c3c(O)c2C(=O)[C@H]1O[C@H]1C[C@@H](O[C@H]2C[C@@H](O[C@H]3C[C@@H](OC)[C@H](O)C(C)O3)[C@@H](O)C(C)O2)[C@H](O)C(C)O1 (some centres not stated)	44.8% (inactive)
Cc1ccc(-c2cc(-c3ccc(Cl)cc3)nc(NC(=O)c3cccnc3)n2)cc1	99.8% (inactive)
Fc1cccc(CNc2c3ccccc3nc3ccccc23)c1F	87.3% (inactive)
CN(C)CC(=O)Nc1ccc2ncnc(Nc3ccc(Oc4cccc(C(F)(F)F)c4)c(Cl)c3)c2c1	61% (inactive)
Cc1cc(N)c2cc(NC(=O)/C=C\c3ccccc3Cl)ccc2n1	-80.5% (active)
N#CC1=C(N)Oc2c(sc3c(F)cccc23)C1c1ccc(F)cc1 (configuration not stated)	-51.7% (active)
C/C(=C(/c1ccc(Cl)cc1)c1ccc(OCCN2CCCC2)cc1)c1ccc(Cl)cc1	89.6% (inactive)
COC(=O)c1ccc2c(c1)C(=O)c1c-2n(CCCN)c(=O)c2cc([N+](=O)[O-])ccc12	-90.9% (active)
CS(=O)(=O)C1=CN(CCO)C(=O)N2CCCN=C12	102% (inactive)
O=C1Nc2ccccc2[C@]12CC(c1ccccc1)=NN2	-1.7% (active)
O=C(Cn1c(=O)sc2nc3ccccc3nc21)Nc1ncc(Cc2cccc(Cl)c2Cl)s1	101% (inactive)
O=C(N/N=C/c1ccc(F)cc1)c1ccc(C(F)(F)F)nc1Nc1cccc(C(F)(F)F)c1	24.8% (inactive)
COC(=O)[C@]1(C)CCC[C@]2(C)[C@H]3C[C@H]4C(C(C)C)=C[C@]3(CC[C@H]21)[C@H]1[C@@H]4[C@@H](OCCC#N)CC[C@@H]1OCCC#N	42.7% (inactive)
CN(C)c1ccc(Nc2cc(-c3cccc(OC(F)(F)F)c3)nc3ccc(N4CCCC4)cc23)cc1	-73.6% (active)
CCn1c(=S)sc2c(Nc3ccc(F)cc3)nc(-c3cccnc3)nc21	81.1% (inactive)
